Screens from PubChem.
Tau fibril FP – blocks human tau fibril formation measured by polarization; 280,000 tested, 0.39% active; K18 P301L tau heparin fibrillization, Alexa594 FP, 6 h; P10636; Potency, µM (titrated, usually from 57.7 µM), inactives show at the highest dose activity, negative = inhibition, usual class: inhibitors; also: potency is read from the fitted curve at half-maximal effect; nearly all actives have a fitted effect of over 55% in size
Target sequence (P10636 561-689 P618L limits assumed): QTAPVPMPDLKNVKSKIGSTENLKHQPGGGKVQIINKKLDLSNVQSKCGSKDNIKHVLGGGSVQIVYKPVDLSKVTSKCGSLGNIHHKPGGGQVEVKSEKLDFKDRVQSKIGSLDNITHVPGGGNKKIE
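Human tau K18 […] P301L fragment, 15 uM unlabeled plus 0.24 uM Alexa 594-labeled tau (final), with compound and 20 uM heparin in 100 mM sodium acetate pH 7; 6 hr at 37 C, then Alexa 594 FP read.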
KDM4E inh – JMJD2E (human) inhibition; B2RXH2; JMJD2E catalytic domain, FDH-coupled NADH fluorescence (FDH is formaldehyde dehydrogenase); Potency, µM (doses to about 57.1 µM), for inactives: at the highest dose activity change, negative = inhibition, actives largely listed as inhibitors; 230,000 tested, 1.6% active; AID 2147; active = well fitted inhibition curve with a large enough effect, not every such curve was filed as active; inconclusive = small, poorly fitted or top-dose-only effect, or another doubt; inactive = no such curve, though single readings can be large or run the other way;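 also: potency is read from the fitted curve at half-maximal effect; 0% = wells with enzyme and -100% = buffer wells without enzyme; nearly all actives have a fitted effect of over 50% in size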
Target sequence (B2RXH2 1-337 limits assumed): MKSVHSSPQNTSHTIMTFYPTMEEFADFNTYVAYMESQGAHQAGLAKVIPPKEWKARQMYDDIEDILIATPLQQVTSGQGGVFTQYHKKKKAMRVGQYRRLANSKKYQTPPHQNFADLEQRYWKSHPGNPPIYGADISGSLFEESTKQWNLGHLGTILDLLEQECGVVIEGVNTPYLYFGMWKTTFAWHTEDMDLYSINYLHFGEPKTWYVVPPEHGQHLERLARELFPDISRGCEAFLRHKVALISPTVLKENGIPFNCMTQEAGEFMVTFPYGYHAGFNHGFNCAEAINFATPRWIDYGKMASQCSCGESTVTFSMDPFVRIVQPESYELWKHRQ
Tau fluor counter – counter-screen for tau fibril formation inhibitors; tau K18 P301L Alexa594 fluorescence, heparin fibrillization; Potency, µM (highest dose often 57.7 µM), inactives show at the highest dose activity change, negative = decrease; 280,000 tested, 0.93% active; AID 1463; also: potency is read from the fitted curve at half-maximal effect; nearly all actives have a fitted effect of over 55% in size
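Human tau K18 P301L (15 uM unlabeled, 0.24 uM Alexa 594-labeled) in 100 mM sodium acetate pH 7 with 20 uM heparin, 6 hr at 37 C. ThT 30 uM added, 1 hr ambient; Alexa 594 FP and total fluorescence read at 555/632 nm.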
Sfp inh – inhibitors of Bacillus subtilis Sfp phosphopantetheinyl transferase; Biochemical Sfp PPTase activity, qHTS; Potency, µM, for the others: largest response in the series, negative = inhibition, hits mostly inhibitors; 310,000 tested, 3.5% active; AID 1490;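 also: the enzyme is Sfp with the accession as filed and its product quenches rhodamine fluorescence; potency is read from the fitted curve at half-maximal effect; 0% = enzyme reaction without inhibitor and -100% = no enzyme wells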
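With Hepes-Na pH 7.6 buffer containing 10 mM MgCl2, Sfp (15 nM) modified BHQ-2-YbbR (12.5 uM) using rhodamine-CoA (5 uM). Two reads 30 minutes apart at 525/598 nm yielded each well's rate.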
Coupling enz – coupling enzyme interference in Giardia aldolase counter-screen; coupling enzyme system counterscreen, AmpLite Red fluorescence; activity change, negative = inhibition, % at 58.2 µM, hits read low; 290,000 tested, 0.67% active; in the data active = activity change below about -30%
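Final compound at 57.5 uM, incubated 10 min at RT with coupling enzyme reagent (glyceraldehyde-3-phosphate), then 20 min with substrate and AmpLite Red detection. Fluorescence read at 525/598 nm; tests interference with the coupling assay, not aldolase inhibition.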
Tau fibril ThT – tau fibrillization inhibition (ThT binding); P10636; recombinant tau K18 P301L, heparin-induced fibrillization, ThT fluorescence; Potency, µM (doses to about 57.4 µM), inactives show at the highest dose activity, negative = inhibition, usual class: inhibitors; 270,000 tested, 2.1% active; also: potency is read from the fitted curve at half-maximal effect; nearly all actives have a fitted effect of over 55% in size
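Using a mix of unlabeled (15 uM) and Alexa 594-labeled (0.24 uM) tau K18 P301L, heparin-triggered fibrillization over 6 hr at 37 C was scored by ThT fluorescence.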
* marks the source's active call; other numbers are inactive results; ? = inconclusive; . = no result shown; ! = not active in a repeat; [ ] = dose if it differs, or a comment. Hits are enriched below; roughly 5.3% of the tested compounds scored in any of these assays. Unless noted, calls follow the shape of the dose curve; as a rule, active = well fitted curve in the direction sought with a large enough effect; inconclusive = small, poorly fitted or top-dose-only effect, or another doubt; inactive = no such curve, though single readings can be large; an effect the other way counts as inactive or inconclusive. Unless noted, % is scaled to controls: 0 for no effect and ±100 for the full control effect.

SMILES	Tau fibril FP	KDM4E inh	Tau fluor counter	Sfp inh	Coupling enz	Tau fibril ThT
Cc1c(C(=O)N(C)c2cccc(C(F)(F)F)c2)sc2nc3n(c(=O)c12)CCCCC3	?	.	-23%	.	.	?
Cc1ccc2nc(-c3cccc(S(=O)(=O)N(C)C)c3)cn2c1	3%	9%	-8%	6%	-32*	-6%
Cc1ccc(NC(=O)C2CCCN(S(=O)(=O)c3cccc4nsnc34)C2)cc1C (centres undefined)	-13%	.	-23%	.	.	-3%
N=C(N)SCc1cn(-c2ccccc2)nc1-c1ccc(Br)cc1	?	-7%	-28%	50µM*	0	?
CC1=C(C)C(=O)C(CCCCC#CCCCC#CCO)=C(C)C1=O	?	?	?	?	-59*	20µM*
O=C(NCCc1ccc(Cl)cc1)C1CCN(S(=O)(=O)c2ccc3[nH]ccc3c2)CC1	?	.	?	.	.	10%
Cc1ccc(NC(=O)Cn2c(=O)n(Cc3ccccc3)c(=O)c3c(C)c(C(=O)N(C)C)sc32)c(C)c1	-8%	.	-19%	.	.	0%
Cc1cc(C)c(C#N)c(SCC(=O)N2CCN(Cc3ccccc3)CC2)n1	3%	-3%	-12%	1%	2	-12%
CC1(C)Oc2ccc3ccc(=O)oc3c2/C(=C/Nc2ccc(O)cc2)C1=O	8%	-4%	13µM*[quencher]	20%	2	-17%
S=C(Nc1ccc(Cl)cc1Cl)Nn1cnnc1	7%	-1%	3%	13µM*	1	7%
COC(=O)C1=C(O)/C(=C\c2cc(C)n(-c3ccccc3F)c2C)N=C1C	-3%	22µM*	-16%	4%	4	?
COc1ccc(-c2cn3cc(Cl)ccc3n2)cc1OC	-2%	?	-22%	-11%	-32*	?
CN(C)S(=O)(=O)c1cccc(NC(=S)N/N=C/c2ccc(O)c(O)c2O)c1	7.1µM*	7.9µM*	13µM*[quencher]	3.2µM*	-56*	3.2µM*
O=C(NC(=S)Nc1ccc(CN2CCOCC2)cc1)c1ccc([N+](=O)[O-])cc1	5%	-2%	-12%	50µM*	0	?
Cc1ccccc1NNC(N)=S	-18%	-2%	-10%	50µM*	-5	?
CC(=O)c1ccc(N2CCN(c3ccc(C(N)=O)cc3[N+](=O)[O-])CC2)cc1	4%	-1%	6%	-6%	5	5%
Cn1nc(C(=O)Nc2ccccc2C#N)c2c1-c1ccccc1SC2	-8%	.	-15%	.	.	-15%
O=C(NCCc1ccccc1)c1cccc(Br)n1	-4%[81.3 µM]	.	-15%[81.3 µM]	-18%	-1	-15%[81.4 µM]
O=C1C2CC=CCC2C(=O)N1c1ccc(N2CCN(c3ccccn3)CC2)c([N+](=O)[O-])c1 (centres undefined)	3%	0%	-28%	-9%	2	14µM*
O=C(Cc1ccccc1)NNc1ccc2ccccc2c1	10%	25µM*	-5%	17%	0	-6%
CC(=O)N(Cc1cc(=O)[nH]c2ccccc12)c1cccc(C)c1	?	?	-19%	45µM*	4	?
COc1ccc(-c2nnc3n2N=C(c2ccccc2OC)CS3)c(OC)c1	.	.	.	-11%	0	.
Cc1ccc(S(=O)(=O)Nc2cc(Cl)c3oc4c(c3c2)C(=O)CC(C)(C)C4)cc1	-8%	.	1%	.	.	10%
O=C(Nc1cccc(F)c1)N1CC[C@@]2(CCCN(C(=O)c3ccncc3)C2)C1	.	.	.	14%	2	.
Cc1ccc(CNC(=O)CSc2c3c(nc4ccc(Cl)cc24)CCCC3)o1	8%	-19%	1%	35µM*	1	?
SMILES	Tau fibril FP	KDM4E inh	Tau fluor counter	Sfp inh	Coupling enz	Tau fibril ThT
O=C(NNC(=O)c1cc2cc(Br)ccc2oc1=O)c1ccc(O)cc1O	3%	?	?	-25%	3	8.9µM*
O=C(O)c1ccc(N=Nc2c(O)[nH]c3cc(Cl)ccc23)cc1	6%	-1%	-8%	-28%	5	4µM*
COc1ccccc1Nc1ccc(Nc2ccccc2OC)nn1	13%	0%	?	11%	2	?
CC1CCCN(C(=S)Nc2ccc(Nc3ccccc3)cc2)C1 (centres undefined)	?	-26%	13µM*[quencher]	?	6	?
CO[C@H]1COC(=O)CCC[C@H](C)[C@H](OC)COC(=O)C/C=C\[C@@H]1C	4%[11.6 µM]	.	-7%[11.6 µM]	8%	-1	-9%[11.5 µM]
Cc1ccc(N2C(=O)CSC23C(=O)N(CC(=O)NC2CCCCC2)c2ccccc23)cc1 (centres undefined)	-1%	.	-5%	.	.	-8%
Nc1cccc2nsnc12	?	?	-16%	-22%	-23	28µM*
CC(=O)Nc1cccc(NC(=S)Nc2ccc(F)c(Cl)c2)c1	-12%	-29%	?	35µM*	-1	?
Cn1nc(C(F)(F)F)c2cc(C(=O)Nc3ccc(F)cc3)sc21	-18%	-6%	-24%	-2%	-1	-2%
O=[N+]([O-])c1ccc(C[n+]2ccc(Cc3ccccc3)cc2)cc1	-5%	?	-6%	-15%	-42*	?
Cc1ccccc1-n1c(Cn2c(=O)sc3ccccc32)nnc1SCC(=O)Nc1nccs1	6%	-9%	3%	13%	1	0%
CN(C)c1ccc(CNCCC(Cc2ccccc2)c2ccco2)cc1 (centres undefined)	4%	-6%	-27%	45µM*	0	?
C/C(=N\NC(=O)c1ccc(F)cc1)c1ccccn1	.	.	.	9%	-3	.
CC1(C)Cc2c(oc3ncn4ncnc4c23)CO1	-7%	2%	3%	17%	1	5%
O=C(Nc1cccc(S(=O)(=O)Nc2ccc(Cl)cc2)c1)c1cc2c(s1)CCCC2	14µM*	?	?	34%	2	6%
Cc1cc(C)c(/C=C(\C#N)C(N)=S)c(C)c1	-2%	-3%	7%	2%	2	5%
C=CCNC(=S)N/N=C(\C)c1ccccn1	-1%	8.9µM*	-5%	79µM*	-2	-4%
O=c1nc2s/c(=C\c3ccco3)c(=O)n2nc1Cc1ccc(F)cc1	?	-8%	-22%	45µM*	-1	?
